Measurements published in PubChem BioAssay AID1159580 (chemical genetic matrix, 2015).
Screen size: about 5,500 compounds; about 2,000 (36%) were called active. Roughly 18% stayed inconclusive and do not appear here. Cut-off read from the data, not from the text of the source: active = normalized growth mostly below about 0.91 (no sharp cut-off); inconclusive = no clear call, values can overlap the other calls; inactive = mostly above about 0.92. This is one part of the list.

Test: chemical genetic growth profiling, strain panel (AID 1159580);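 note: tested at 20 µM; growth read once vehicle control cultures reached saturation at 30 °C; 1 = growth at the plate median or of vehicle wells; lower values mean less growth of the strain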
Conditions: S. cerevisiae deletion strains, growth OD

Measured: normalized growth

O=C(NCCSCc1cccc(C(F)(F)F)c1)Nc1cccc(C(F)(F)F)c1
inactive: locus YAR019C, strain CDC15, stronger effect = lower value 0.999 | locus YBL105C, strain PKC1, stronger effect = lower value 1 | locus YBR135W, strain CKS1, stronger effect = lower value 0.994 | locus YBR136W, strain MEC1, stronger effect = lower value 0.998 | locus YBR160W, strain CDC28, stronger effect = lower value 0.997 | locus YDL017W, strain CDC7, stronger effect = lower value 1 | locus YDL028C, strain MPS1, stronger effect = lower value 0.996 | locus YDL101C, strain DUN1, stronger effect = lower value 1.01 | locus YDL108W, strain KIN28, stronger effect = lower value 0.999 | locus YDL132W, strain cdc53, stronger effect = lower value 0.99 | locus YDL214C, strain PRR2, stronger effect = lower value 1.01 | locus YDR052C, strain DBF4, stronger effect = lower value 1.01 | locus YDR054C, strain cdc34, stronger effect = lower value 0.995 | locus YDR226W, strain ADK1, stronger effect = lower value 1 | locus YDR477W, strain SNF1, stronger effect = lower value 1.01 | locus YER123W, strain YCK3, stronger effect = lower value 1.02 | locus YER133W, strain GLC7, stronger effect = lower value 1.02 | locus YFL009W, strain cdc4, stronger effect = lower value 0.992 | locus YFL029C, strain CAK1, stronger effect = lower value 0.991 | locus YFR003C, strain YPI1, stronger effect = lower value 1 | locus YFR019W, strain FAB1, stronger effect = lower value 1 | locus YFR028C, strain CDC14, stronger effect = lower value 0.997 | locus YGR040W, strain KSS1, stronger effect = lower value 1 | locus YGR052W, strain FMP48, stronger effect = lower value 1.18 | locus YGR092W, strain DBF2, stronger effect = lower value 1 | locus YHR030C, strain SLT2, stronger effect = lower value 1.15 | locus YHR079C, strain IRE1, stronger effect = lower value 1.11 | locus YHR082C, strain KSP1, stronger effect = lower value 1.18 | locus YHR205W, strain SCH9, stronger effect = lower value 0.989 | locus YIL147C, strain SLN1, stronger effect = lower value 1 | locus YJL095W, strain BCK1, stronger effect = lower value 1.17 | locus YJL128C, strain PBS2, stronger effect = lower value 0.954 | locus YJL157C, strain FAR1, stronger effect = lower value 1.01 | locus YJR016C, strain ILV3, stronger effect = lower value 1.01 | locus YJR066W, strain TOR1 (second series), stronger effect = lower value 0.993 | locus YJR066W, strain TOR1, stronger effect = lower value 1.21 | locus YKL048C, strain ELM1, stronger effect = lower value 0.983 | locus YKL067W, strain YNK1, stronger effect = lower value 1.01 | locus YKL101W, strain HSL1, stronger effect = lower value 0.997 | locus YKL193C, strain SDS22, stronger effect = lower value 1 | locus YKL203C, strain TOR2, stronger effect = lower value 1.09 | locus YLR113W, strain HOG1, stronger effect = lower value 1.07 | locus YLR133W, strain CKI1, stronger effect = lower value 0.997 | locus YLR403W, strain SFP1, stronger effect = lower value 0.999 | locus YML070W, strain DAK1, stronger effect = lower value 1.01 | locus YMR001C, strain CDC5, stronger effect = lower value 0.996 | locus YMR205C, strain PFK2 (second series), stronger effect = lower value 1.01 | locus YMR277W, strain FCP1, stronger effect = lower value 0.999 | locus YNL006W, strain LST8, stronger effect = lower value 1 | locus YNL020C, strain ARK1, stronger effect = lower value 0.988 | locus YNL161W, strain CBK1, stronger effect = lower value 1 | locus YNL183C, strain NPR1, stronger effect = lower value 1.15 | locus YNL207W, strain RIO2, stronger effect = lower value 1.01 | locus YNL222W, strain SSU72, stronger effect = lower value 0.998 | locus YNL307C, strain MCK1 (second series), stronger effect = lower value 0.997 | locus YOL078W, strain AVO1, stronger effect = lower value 0.995 | locus YOL136C, strain PFK27, stronger effect = lower value 0.992 | locus YOR061W, strain CKA2, stronger effect = lower value 0.986 | locus YOR119C, strain RIO1, stronger effect = lower value 1.04 | locus YOR231W, strain MKK1, stronger effect = lower value 1.1 | locus YOR329C, strain SCD5, stronger effect = lower value 1 | locus YPL031C, strain PHO85, stronger effect = lower value 1.01 | locus YPL153C, strain RAD53, stronger effect = lower value 1.02 | locus YPL204W, strain HRR25, stronger effect = lower value 1.01 | locus YPL209C, strain IPL1, stronger effect = lower value 0.997 | locus YPL256C, strain CLN2, stronger effect = lower value 1.11 | locus YPR025C, strain CCL1, stronger effect = lower value 0.999 | locus YPR106W, strain ISR1, stronger effect = lower value 0.992 | locus YPR111W, strain DBF20, stronger effect = lower value 0.986 | strain NNK1, stronger effect = lower value 0.994 | strain TSCII, stronger effect = lower value 0.995
